Experimental data: PubChem BioAssay
Active and inactive are the calls of the source.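 Rule for the calls, unless noted: active = inhibition above 20% together with a positive visual image hit; inconclusive = visual image hit but inhibition not above 20%; inactive = no visual image hit.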

Assays:
[1] = inhibitors of TNFa-induced NFkB p65 translocation, primary screen, imaging, HUVEC, MLSMR starter and 10KST1 sets (AID 438); details: HUVEC TNFa-induced p65 nuclear translocation; cell count: measured here: nuclei count (cytotoxicity indicator), at 2.08 µM; inhibition: at 2 µM, stronger effect = higher value, 0% TNFa-plus-vehicle, 100% no-TNFa wells;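 note: compound added about 3h40 before a 20 min TNFalpha stimulation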;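 for inhibition: signal is the nuclear over cytoplasmic p65 intensity ratio per well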
[2] = inhibitors of mutant huntingtin aggregation, primary screen, imaging, exon1htt(103Q)mCFP cells, high-content imaging (AID 483;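 active = visual image review flags a hit and inhibition of aggregation exceeds 20%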;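 note: compound exposure lasted 3 days before fixation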;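 for nuclei count: percent of the per-plate median nuclei count of sample wells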); details: exon1htt(103Q)mCFP cell line, aggregate imaging, at 2 µM; inhibition of aggregation: stronger effect = higher value; nuclei count: measured here: cell count, toxicity
[3] = inhibitors of E-selectin induction by TNFa, primary screen, imaging, HUVEC, immunofluorescence, MLSMR starter and 10KST1 sets (AID 487;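 active = visually confirmed hit in the image check and inhibition above 20%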;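 for inhibition: signal is fraction of cell area covered by stained E-selectin grains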;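 for nuclei count: 100% = median nuclei count of all wells on the same plate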); details: HUVEC TNFalpha-induced E-selectin immunofluorescence imaging, at 2 µM; inhibition: stronger effect = higher value; nuclei count: measured here: cell number, toxicity
[4] = target: Voltage-gated potassium channel subunit beta-2 (Rattus norvegicus) (UniProt P62483); experiment: KvBeta enzyme negative modulators, primary screen, biochemical, NADPH fluorescence (AID 622;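 active = fluorescence slope higher than the sample average by over 3 SD, cut at about -0.22 in these data, passing the limit was not always enough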;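 note: slope of raw intensity against log time taken from 70 to 1610 s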); details: recombinant KvBeta, 4-cyanobenzaldehyde reduction, at 10 µM, stronger effect = higher value
[5] = target: Voltage-gated potassium channel subunit beta-2 (Rattus norvegicus) (UniProt P62483); experiment: KvBeta positive modulators, primary screen, biochemical, NADPH fluorescence (AID 623;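 active = NADPH fluorescence slope more negative than the mean of all samples by about 3 SD, 99.7% confidence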;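 note: fluorescence intensity change per second fitted from 20 to 320 s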); details: Recombinant KvBeta, NADPH fluorescence decrease slope, 10 min; at 10 µM; stronger effect = lower value
[6] = target: Alpha-2C adrenergic receptor (Homo sapiens) (UniProt P18825); experiment: modulators of alpha2C/GIRK thallium flux, primary screen, cell-based, HEK293 alpha2C/GIRK1/2 (AID 624;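 active = fluorescence slope after compound addition differing from the mean of all screened samples at 99.7% confidence, in either direction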;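 note: slope of fluorescence ratio to pre-addition baseline per second over 15 to 24 s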); details: thallium flux BTC fluorescence, at 10 µM, actives lie on both sides
[7] = inhibitors of Sendai virus-induced IRF3 signaling, primary screen, TLR/RLR signaling modifier project, cell-based, Sendai virus stimulus, luciferase, 10K MLSCN set (AID 602276;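 active = inhibition at or above 50% at 10 µM; inactive = inhibition below 50%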;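 note: firefly luciferase from ISG56 promoter only with Renilla not read in this screen; 0% = Sendai virus plus DMSO and 100% = medium plus DMSO without virus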); details: HEK293 RL24 IRF3 luciferase reporter, at 10 µM, stronger effect = higher value
[8] = inhibitors of poly I:C-induced TLR3 signaling, primary screen, cell-based, poly I:C stimulus, luciferase, 10K MLSCN set (AID 602277;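 active = inhibition of the reporter signal at or above 50%; inactive = inhibition below 50%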); details: HEK293-TLR3 RL24 IRF3 luciferase reporter, at 10 µM, stronger effect = higher value

Sequence of Alpha-2C adrenergic receptor (Homo sapiens) (P18825 whole entry, looked up): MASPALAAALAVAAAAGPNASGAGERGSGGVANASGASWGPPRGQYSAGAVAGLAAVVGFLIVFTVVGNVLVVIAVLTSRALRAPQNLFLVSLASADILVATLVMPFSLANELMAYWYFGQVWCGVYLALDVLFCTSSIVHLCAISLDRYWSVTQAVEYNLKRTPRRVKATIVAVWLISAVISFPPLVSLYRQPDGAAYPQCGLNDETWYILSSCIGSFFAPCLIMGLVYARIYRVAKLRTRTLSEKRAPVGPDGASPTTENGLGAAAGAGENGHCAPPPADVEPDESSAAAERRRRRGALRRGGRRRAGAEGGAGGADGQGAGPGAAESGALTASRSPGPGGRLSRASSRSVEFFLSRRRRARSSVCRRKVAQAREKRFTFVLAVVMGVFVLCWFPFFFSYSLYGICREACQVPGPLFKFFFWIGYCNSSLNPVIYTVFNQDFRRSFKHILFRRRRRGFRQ
Sequence of Voltage-gated potassium channel subunit beta-2 (Rattus norvegicus) (P62483 whole entry, looked up): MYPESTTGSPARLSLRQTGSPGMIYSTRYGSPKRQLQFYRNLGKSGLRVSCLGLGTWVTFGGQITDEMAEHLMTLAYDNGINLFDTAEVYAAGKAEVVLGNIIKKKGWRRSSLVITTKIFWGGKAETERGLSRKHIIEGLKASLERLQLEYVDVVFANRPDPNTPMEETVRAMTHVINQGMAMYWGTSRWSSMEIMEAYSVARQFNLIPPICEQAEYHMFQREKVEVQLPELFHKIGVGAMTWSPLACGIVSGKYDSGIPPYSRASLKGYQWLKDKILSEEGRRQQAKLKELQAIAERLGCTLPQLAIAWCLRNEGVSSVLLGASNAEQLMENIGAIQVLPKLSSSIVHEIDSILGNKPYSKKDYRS

| Compound | cell count [1] | inhibition [1] | inhibition of aggregation [2] | nuclei count [2] [%] | inhibition [3] | nuclei count [3] [%] | fluorescence slope [4] | NADPH fluorescence slope [5] | slope [6] | inhibition [7] | inhibition [8] |
| --- | --- | --- | --- | --- | --- | --- | --- | --- | --- | --- | --- |
| COc1ccc(N2CC(C(=O)Nc3ccc(F)cc3F)CC2=O)cc1 (stereo not given) | 281 | -3.5% (inactive) | -30.8% (inactive) | 111 | 12% (inactive) | 104 | -0.514 (inactive) | -1.3e-05 (inactive) | 0.00428 (inactive) | 14.4% (inactive) | 20.8% (inactive) |
| COc1ccc(-c2nc3cc(NC(=O)Cc4ccc(OC)c(OC)c4)ccc3o2)cc1 | 581 | -25.3% (inactive) | -10.5% (inactive) | 88.5 | -13.5% (inactive) | 114 | -0.468 (inactive) | -4.6e-05 (inactive) | 0.00505 (inactive) | -9.84% (inactive) | -114% (inactive) |
| CCOc1ccc(Nc2nc(Cc3nnc(SCC(N)=O)o3)cs2)cc1 | 453 | 6.7% (inactive) | -0.8% (inactive) | 104 | – | 154 | -0.608 (inactive) | -2.2e-05 (inactive) | 0.00638 (inactive) | 9.26% (inactive) | 14% (inactive) |
| COC(=O)Nc1ccc(NC(C)=O)cc1 | 398 | -4.4% (inactive) | 20.9% (inactive) | 82.1 | 6.8% (inactive) | 94.6 | -0.493 (inactive) | 6e-05 (inactive) | 0.00538 (inactive) | -9.94% (inactive) | -5.16% (inactive) |
| COc1ccc(Cc2noc(-c3ccc(C)cc3)n2)cc1 | 488 | 12.1% (inactive) | -0.3% (inactive) | 104 | -304% (inactive) | 138 | -0.366 (inactive) | 3.7e-05 (inactive) | 0.00509 (inactive) | -38% (inactive) | -135% (inactive) |
| COC(=O)C1(C)NC(c2cccs2)C2C(=O)N(c3ccccc3F)C(=O)C21 (stereo not given) | 334 | 2.8% (inactive) | -16.9% (inactive) | 101 | -24.7% (inactive) | 119 | -0.52 (inactive) | 2.7e-06 (inactive) | 0.00503 (inactive) | -3.44% (inactive) | -0.188% (inactive) |
| O=C(COc1cccc(Oc2ccccc2)c1)Nc1ncccn1 | 739 | 3.1% (inactive) | 12.8% (inactive) | 103 | -25.1% (inactive) | 111 | -0.609 (inactive) | -1.1e-05 (inactive) | 0.00604 (inactive) | 4.77% (inactive) | 4.74% (inactive) |
| CCOC(=O)Cc1c(C)c2c(O)cc(O)cc2oc1=O | 450 | 9% (inactive) | -19.7% (inactive) | 111 | – | 150 | -0.0503 (inactive) | 6.3e-06 (inactive) | 0.00591 (inactive) | 15.2% (inactive) | 9.57% (inactive) |
| CCCCOn1c(C)c(C(=O)OCC)c2c3nonc3ccc21 | 596 | -27.1% (inactive) | -30.2% (inactive) | 116 | -12.4% (inactive) | 101 | -0.458 (inactive) | 6.8e-06 (inactive) | 0.00452 (inactive) | -10.2% (inactive) | -12.6% (inactive) |
| Cc1cccc(NC(=O)CSc2nnc(-c3ccccc3C)o2)c1 | 414 | 0.8% (inactive) | -0.2% (inactive) | 92 | – | 116 | -0.32 (inactive) | -4.9e-05 (inactive) | 0.00441 (inactive) | -55.2% (inactive) | -86.9% (inactive) |
| COc1cc(S(=O)(=O)N2CCC(N3CCCCC3)CC2)ccc1-n1cnnn1 | 351 | 6.9% (inactive) | 14.1% (inactive) | 89.1 | -20.4% (inactive) | 102 | -0.593 (inactive) | -7.9e-06 (inactive) | 0.00492 (inactive) | -9.28% (inactive) | 3.24% (inactive) |
| O=C(c1ccco1)N1CCN(C(=O)c2sccc2-c2ccccc2)CC1 | 310 | 20.7% (inactive) | 7.1% (inactive) | 90 | -74.7% (inactive) | 115 | -0.581 (inactive) | 2.3e-06 (inactive) | 0.0052 (inactive) | -5.94% (inactive) | 4.34% (inactive) |
| O=C(Nc1ccc(N2C(=O)C3C4C=CC(C4)C3C2=O)cc1)Nc1nncs1 (stereo not given) | 668 | -9.8% (inactive) | 4.9% (inactive) | 92 | -77.5% (inactive) | 125 | -0.579 (inactive) | 6.4e-08 (inactive) | 0.0068 (inactive) | 2.97% (inactive) | -2% (inactive) |
